Drawing on ChEMBL document CHEMBL3988442, “University of Dundee, Small-Polar-MMV Screening Library” (2021), this text covers Percent Effect for 17 compounds.

For assay [1], the target named is T1, Aspartate--tRNA(Asp/Asn) ligase (Mycobacterium tuberculosis (strain ATCC 25618 / H37Rv)) (UniProt P9WFW3). Also: in the data most compounds retested in dose-response had high values.
T1 sequence (whole entry): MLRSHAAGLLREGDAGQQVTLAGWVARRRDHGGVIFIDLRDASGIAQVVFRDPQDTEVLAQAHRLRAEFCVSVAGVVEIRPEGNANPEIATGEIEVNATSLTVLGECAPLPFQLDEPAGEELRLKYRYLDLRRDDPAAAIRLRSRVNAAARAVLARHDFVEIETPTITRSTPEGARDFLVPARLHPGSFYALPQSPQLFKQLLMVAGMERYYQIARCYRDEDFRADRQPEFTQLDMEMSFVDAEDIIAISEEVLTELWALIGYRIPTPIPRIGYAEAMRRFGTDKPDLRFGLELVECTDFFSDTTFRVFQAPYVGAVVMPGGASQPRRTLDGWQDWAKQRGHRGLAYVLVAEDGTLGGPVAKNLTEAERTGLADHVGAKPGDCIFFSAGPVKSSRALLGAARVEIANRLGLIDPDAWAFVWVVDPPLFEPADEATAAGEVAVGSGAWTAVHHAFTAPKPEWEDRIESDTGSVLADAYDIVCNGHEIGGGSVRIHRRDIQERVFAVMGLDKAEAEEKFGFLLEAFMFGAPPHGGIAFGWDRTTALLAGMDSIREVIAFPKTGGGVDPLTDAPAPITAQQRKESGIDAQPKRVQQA
As to the kind of experiment: Assay for Asp RNA synthetase-1 from Mycobacterium tuberculosis. Type of assay: functional. Also on record: scale not given: direction of the effect not stated beside the values. The note with it: 30 µM.

Assay [2] concerns the target Shiga toxin 2 (Escherichia coli O157:H7) (UniProt P09385+P09386). As to the kind of experiment: E. coli 0.157:H7 Shiga Toxin SOP - stx2 screening assay. The assay is classed as functional. Also on record: scale not given: direction of the effect not stated beside the values. The note with it: 30 µM.

For `O=C(CCCOCc1ccccc1)N1CCCC1c1ccccn1` (centres undefined), the Percent Effect was -1.14% in assay [1] and -0.85% in assay [2].
In the same order, the values of `COc1ccc(OCc2cc(C(=O)N3CCN[C@H](C)C3)n[nH]2)c(Cl)c1` are -1.22% and -61%.
On to `Cc1nc(C)n(CC2CN(CCc3ccncc3)CCO2)n1` (centres undefined), for which the Percent Effect in assay [1] is 1.98%; in assay [2] it was -14.2%.
For the compound `CCn1ccnc1CN1CCN(C(C)C(=O)NC2CCCCC2)CC1` (centres undefined), the Percent Effect was -1.01% in assay [1] and 22% in assay [2].
Regarding `CCOc1ccc(CN(C)C(=O)NC(C)c2nncn2C)cc1` (centres undefined), the values for the Percent Effect in assay [1] and in assay [2] were 0.975% and -14.2%, respectively.
In the case of `COCC(=O)N1CCC(c2cc(C(F)(F)F)n3ccnc3n2)CC1`, the Percent Effect in assay [1] was -2.99%; in assay [2] it was -10.9%.
Regarding `Cc1nnc(N2CCCC3(CN(Cc4ccc(C)s4)CCO3)C2)o1` (centres undefined), the Percent Effect in assay [1] was 0.479%; in assay [2] it was -45.3%.
Take `Cc1ccc(CN2CCC3(CC(C(=O)NCC4CC4)=NO3)C2)cc1C` (centres undefined): the Percent Effect was 7.45% in assay [1] and -15.5% in assay [2].
On to `CCOCC(O)CN1CCN(C(=O)c2cccc(F)c2)CC1` (centres undefined), for which the Percent Effect in assay [1] was 0.145%; in assay [2], -5.86%.
Take `COC(=O)c1cccc(C(=O)N2CCN(c3cccc(C)c3C)CC2)n1`: the figures for the Percent Effect in assay [1] and in assay [2] were -1.18% and -18.6%, respectively.
For `Cn1ccc(C(=O)N2CCC[C@]3(C[C@@H](OCc4ccccn4)CO3)C2)n1`, the Percent Effect in assay [1] was -1.05%; in assay [2] it was -3.97%.
The corresponding values for `CNC(=O)CN1CCCC12CCN(C(=O)c1ccsc1)CC2` are 0.137% and -0.413%.
For the compound `CNC(=O)c1cnc(/C=C/c2cc(OC)c(OC)c(OC)c2)s1`, the values for the Percent Effect in assay [1] and in assay [2] were -0.971% and -44.8%, respectively.
`CCOC(CC)C(=O)NCCC(=O)N1CCN(c2ccccn2)CC1` (centres undefined): the Percent Effect in assay [1] is 2.61%; in assay [2] it was -11.4%.
In the case of `Cc1ccc(C(=O)N2CCC3(CC2)COC(COc2ccccn2)C3)o1` (centres undefined), the Percent Effect in assay [1] stood at 4.9%; in assay [2] it was 5.7%.
The corresponding values for `Cc1n[nH]c(C2CN(C(=O)c3cnc[nH]3)CCO2)n1` (centres undefined) are 1.76% and 23.8%.
Turning to `Cc1cnn(CCNCc2ccccc2C#N)c1`, the figures for the Percent Effect in assay [1] and in assay [2] were -1.14% and 12.5%, respectively.
